What was measured:
Settings in all cases: concentration: 1 μM,replicates: in singlicate; n = 1
MEK5 = test system: T1, MEK5
T1 construct: gene MAP2K5

MEK6 = test system: T2, MEK6
T2 construct: gene MAP2K6

MELK = test system: MELK
MERTK = test system: MERTK
MET = test system: MET
MINK = test system: T3, MINK
T3 construct: gene MINK1

MKK7 = test system: MKK7
MKNK1 = test system: MKNK1
MKNK2 = test system: MKNK2
MLCK = test system: T4, MLCK
T4 construct: gene MYLK3
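Also: KINOMEscan kinase panel screen.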

SMILES	%Inh (MEK5) [%]	%Inh (MEK6) [%]	%Inh (MELK) [%]	%Inh (MERTK) [%]	%Inh (MET) [%]	%Inh (MINK) [%]	%Inh (MKK7) [%]	%Inh (MKNK1) [%]	%Inh (MKNK2) [%]	%Inh (MLCK) [%]
COc1cccc(CNC(=O)NC2CCN(c3ccnc(Nc4cc(OC)c(OC)c(OC)c4)n3)C2)c1 (centres unmarked) [GSK1379765]	99.9	0	15	17	26	12	0	21	39	6
Cc1ccc(C(=O)Nc2ccc(Oc3ccc4nc(NC(=O)C5CC5)cn4c3)c(F)c2)c(=O)n1-c1ccccc1	98.9	0	37	99.2	–	0	0	88	94.2	0
CS(=O)(=O)c1cccc(CNc2nc(Nc3ccc4c(c3)[C@@H]3C[C@@H]4CNC3=O)ncc2C(F)(F)F)c1	94.5	5	5	98.6	93.8	90.3	9	0	97.6	15
Cc1ccc2c(-c3ccnc(Nc4ccc(C(F)(F)F)cc4)n3)cnn2n1 [GW819776]	33	13	0	26	5	18	0	0	0	0
CC(=O)Nc1ccc(-c2cc3ncnc(SCC(=O)O)c3s2)cc1	17	20	0	0	0	25	0	0	0	40
O=C(Nc1ccc(Oc2ccc3nc(NC(=O)C4CC4)cn3n2)c(F)c1)c1cccn(-c2ccccc2)c1=O	97	0	18	96	–	0	0	20	92.5	0
Cn1ccc2ncnc(Oc3ccc(NC(=O)Nc4cc(C(C)(C)C)on4)c(Cl)c3)c21	71	7	20	94.8	48	91.6	0	3	90	7

— PMC5540273 (PLoS ONE, 2017)
